Screening results deposited in PubChem by National Center for Advancing Translational Sciences (NCATS).
Compounds with a hit are over-represented: about 4.8% of the library has one in this group of screens.
ATXN viability = viability counter-screen for ATXN expression inhibitors; Potency, µM (highest dose often 56.7 µM), actives largely listed as cytotoxic; hit rate 0.49% among 400,000; S2 cells (HEK-293 line with an ATXN2-luciferase reporter) viability, CellTiter-Fluor protease fluorescence, 24 h; note: nearly all actives have a fitted effect of over 40% in size
IL1B secr inh = inflammasome signaling inhibition, IL-1 beta readout | THP-1 LPS/ATP IL-1B secretion, AlphaLISA, 16 h; active compounds read low | activity change, % at 57.5 µM | hit rate 4.7% among 360,000 | AID 743279; in the data active = activity change below about -50%; inconclusive = mostly about -30% to -49%
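Secreted IL-1B measured by AlphaLISA bead assay after 16 h compound exposure of THP-1 cells; compounds (final up to 57.5 uM) added 1 h before LPS (250 ng/mL) and ATP (1.25 mM) stimulation; lower signal means less secretion.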
ATXN2 expr inh = ATXN2 expression inhibition | HEK-293 ATXN2-luciferase reporter, luminescence, 24 h | hit rate 0.72% among 360,000 | AID 1745845 | Potency, µM (top dose mostly 57 µM), hits mostly inhibitors; note: nearly all actives have a fitted effect of over 55% in size
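ATXN2-luciferase reporter cells (luciferase flanked by upstream and downstream ATXN2 gene portions) were treated 24 h at 37 °C with compounds at up to 57 uM. SteadyGlo luminescence gave expression; GF-AFC fluorescence gave viability.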
USP1 inh = inhibitors of human USP1/UAF1 deubiquitinase. hit rate 0.23% among 390,000. Potency, µM (titrated, usually from 57.1 µM), usual class: inhibitors. O94782. recombinant USP1/UAF1, Ub-Rhodamine cleavage fluorescence. AID 743255; note: nearly all actives have a fitted effect of over 60% in size
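High-throughput fluorogenic screen: 1nM USP1/UAF1 complex, Ub-Rho substrate 150nM final, 50mM HEPES pH 7.8 with 0.5mM EDTA, 0.1 mg/ml BSA, 1mM TCEP and 0.01% Tween-20.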
USP2a inh = blocks human ubiquitin-specific protease USP2a | USP2 core, Ub-CHOP2 coupled fluorogenic reporter, 485/531 | Potency, µM (series often up to 38.3 µM), actives largely listed as inhibitors | hit rate 0.01% among 330,000 | AID 463254
Target sequence (O75604 whole entry, looked up): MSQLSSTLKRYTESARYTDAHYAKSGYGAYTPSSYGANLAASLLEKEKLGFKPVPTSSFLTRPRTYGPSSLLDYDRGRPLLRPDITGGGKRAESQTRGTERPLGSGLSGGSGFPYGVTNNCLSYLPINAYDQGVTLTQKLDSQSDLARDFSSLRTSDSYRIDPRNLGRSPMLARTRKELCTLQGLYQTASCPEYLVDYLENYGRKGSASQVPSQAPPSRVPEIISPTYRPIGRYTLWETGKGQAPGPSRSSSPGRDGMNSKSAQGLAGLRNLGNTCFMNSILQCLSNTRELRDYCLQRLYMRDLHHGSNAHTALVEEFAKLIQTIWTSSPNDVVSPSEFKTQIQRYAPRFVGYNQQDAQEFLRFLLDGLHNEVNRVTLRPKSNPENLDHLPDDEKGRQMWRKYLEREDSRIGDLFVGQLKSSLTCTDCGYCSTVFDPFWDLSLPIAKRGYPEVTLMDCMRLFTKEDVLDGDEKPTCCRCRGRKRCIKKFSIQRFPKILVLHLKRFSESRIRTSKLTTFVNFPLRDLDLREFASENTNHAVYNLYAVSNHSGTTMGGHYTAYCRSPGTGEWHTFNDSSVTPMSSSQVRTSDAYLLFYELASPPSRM
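USP2 core (10nM final) preincubated 30min RT with compound in 20mM Tris-HCl pH 8.0, 2mM CaCl2, 2mM beta-mercaptoethanol, 0.05% CHAPS; 25nM Ub-CHOP2 plus 25nM reporter substrate added, fluorescence (Ex485/Em531) read after 60min.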
A number is an active result. Unless noted, calls come from the whole dose curve; as a rule, active = well fitted curve in the direction sought with a large enough effect; inconclusive = small, poorly fitted or top-dose-only effect, or another doubt; inactive = no such curve, though single readings can be large; an effect the other way counts as inactive or inconclusive.

Cc1ccc(NC(=O)c2ccc(C)c(S(=O)(=O)N3CCCCCC3)c2)cc1 was read as ATXN viability inconclusive, ATXN2 expr inh inactive and USP1 inh inactive.
For CC1(c2cccc(Br)c2)NC(=O)N(CC(=O)NCC2CCCO2)C1=O (stereo not drawn) the results were ATXN viability inactive, IL1B secr inh inactive, USP1 inh inactive and USP2a inh inactive.
For COc1cccc(NC(=O)CSc2nc3cc(OC)c(OC)cc3c3nc(-c4ccccc4)nn23)c1 the results were ATXN viability inactive, ATXN2 expr inh inactive and USP1 inh inactive.
O=C(C(=Cc1ccccc1)CN1CCCCC1)c1ccccc1 was read as ATXN viability 8.44µM, IL1B secr inh -104.4, ATXN2 expr inh inconclusive and USP1 inh inactive.
Screening O=C(Nc1cccc(Br)c1)c1cc2ccccc2o1 returned ATXN viability inactive, IL1B secr inh -57, ATXN2 expr inh inactive, USP1 inh inactive and USP2a inh inactive.
COc1cc2[nH]c3c(Cl)ncnc3c2cc1OC was read as ATXN viability inactive, IL1B secr inh -61.1, ATXN2 expr inh inactive, USP1 inh inactive and USP2a inh inactive.
`O=C(N/N=C/c1ccc2c(c1)OCO2)/C(=C/c1ccc2c(c1)OCO2)NC(=O)c1ccccc1` gave ATXN viability inactive, IL1B secr inh inconclusive, ATXN2 expr inh inactive, USP1 inh inactive and USP2a inh inactive.
For CCN(CC)CCNCC(O)(c1ccc(Cl)cc1)c1ccc(Cl)cc1 the results were ATXN viability inactive, IL1B secr inh -87, ATXN2 expr inh inactive, USP1 inh inactive and USP2a inh inactive.
`CCCCOc1ccc(C)cc1CN(CCO)CCO` gave ATXN viability inactive, IL1B secr inh inactive, ATXN2 expr inh inactive, USP1 inh inactive and USP2a inh inactive.
`COc1ccc(/C=C2\CCc3ccccc3C2=O)cc1Cn1nc(C)cc1C` gave ATXN viability inconclusive, IL1B secr inh -50.9, ATXN2 expr inh inactive, USP1 inh inactive and USP2a inh inactive.
For COc1ccc2c(c1)OC(C)CN(CCNC(=O)c1cc3cc(F)ccc3[nH]1)C2 (stereo not drawn) the results were ATXN viability inactive.
`FC(F)(F)c1nnc2c(Sc3ccccn3)nc3ccccc3n12` gave ATXN viability inconclusive, IL1B secr inh -66.0, ATXN2 expr inh inactive, USP1 inh inactive and USP2a inh inactive.
C/C(=C\c1ccccc1F)C(=O)c1c(C)cc(C)[nH]c1=O was read as ATXN viability inactive, IL1B secr inh -68, ATXN2 expr inh inactive, USP1 inh inactive and USP2a inh inactive.
`Cc1ccc(-c2ccc(=O)n(Cc3cc(C)ccc3C)n2)cc1` gave ATXN viability inactive, IL1B secr inh inconclusive, ATXN2 expr inh inactive, USP1 inh inactive and USP2a inh inactive.
For CC1=CC2C(C(O)CC3(C)C2CC(C)C32OCOC23COCO3)C2(C)C/C(=C\O)C(=O)C=C12 (stereo not drawn) the results were IL1B secr inh -104, ATXN2 expr inh inconclusive and USP1 inh inactive.
For Cc1cccc(NC(=O)CSc2cn(CC(=O)N3CCCC3)c3ccccc23)c1C the results were USP1 inh inactive.
Screening Cc1cc2ccccc2n1-c1ccc(C(=O)N2CCC(C(=O)NCc3ccccc3Cl)CC2)s1 returned USP1 inh inactive.
`COC1=C(Br)C(=O)c2nc(C)ccc2C1=O` gave ATXN viability inconclusive, IL1B secr inh inactive and USP1 inh 25µM.
`Cc1ccc(C)c(S(=O)(=O)NCc2nc(N3CCCC3)c3cc(Cl)ccc3n2)c1` gave ATXN viability inactive.
Cn1c2c(c(=O)n(C)c1=O)C(C(F)(F)F)(C(F)(F)F)N=C(CCC1CCCCC1)N2 was read as ATXN viability inactive, IL1B secr inh -58, ATXN2 expr inh inconclusive, USP1 inh inactive and USP2a inh inactive.
Screening Cc1cc(Cl)cc(C)c1OCCNCc1ccccc1 returned ATXN viability inactive, IL1B secr inh -96.0, ATXN2 expr inh inactive, USP1 inh inactive and USP2a inh inactive.
`Cc1ccc(NS(=O)(=O)c2ccc(C(=O)NC3CCN(Cc4ccccc4)CC3)cc2)cc1` gave ATXN viability inactive, IL1B secr inh -93.5, ATXN2 expr inh inactive, USP1 inh inactive and USP2a inh inactive.
Screening Cc1nc(Nc2n[nH]c3c2CN(C(=O)N[C@H](CN(C)C)c2ccccc2)C3(C)C)c2sccc2n1 returned ATXN2 expr inh 17µM.
For Oc1ccc(C[C@H]2CNC(=S)N2CC2CCCN2C[C@H](Cc2ccc(O)cc2)N2C[C@H](Cc3ccc(O)cc3)N(CC3CCCCCC3)C2=S)cc1 (stereo partly drawn) the results were ATXN viability inconclusive, IL1B secr inh inconclusive, ATXN2 expr inh 20µM and USP1 inh inactive.
Screening COc1ccc(-c2nc(C#N)c(NC(C)C)o2)cc1 returned ATXN viability inactive, IL1B secr inh -50, ATXN2 expr inh inactive, USP1 inh inactive and USP2a inh inactive.
Cc1cccc(NC(=O)COC(=O)c2cccs2)c1C was read as ATXN viability inactive, IL1B secr inh inactive, ATXN2 expr inh inactive, USP1 inh inactive and USP2a inh inactive.
`Cc1c(C(=O)N2CCN(C(C)C)CC2)sc2ncnc(NCc3ccco3)c12` gave ATXN viability inactive.
`CCS(=O)(=O)N1CCN(c2ccc(C(=O)NC34CC5CC(CC(C5)C3)C4)cc2[N+](=O)[O-])CC1` gave ATXN viability inconclusive, IL1B secr inh inactive, ATXN2 expr inh inactive, USP1 inh inactive and USP2a inh inactive.
`CC(Oc1ccc(Cl)cc1)C(=O)Nc1sccc1C(N)=O` (stereo not drawn) gave IL1B secr inh -62.4, ATXN2 expr inh inactive, USP1 inh inconclusive and USP2a inh inactive.
NC(=O)c1nsc(C(=O)N(c2ccccc2F)C(C(=O)NCc2ccc(F)cc2)c2ccc(O)cc2)c1N (stereo not drawn) was read as ATXN viability inactive, IL1B secr inh -100, ATXN2 expr inh inconclusive, USP1 inh inactive and USP2a inh inactive.
`CCCOc1ccc(-c2nc(C#N)c(N3CCN(CC)CC3)o2)cc1` gave ATXN viability inactive, IL1B secr inh -60, ATXN2 expr inh inactive, USP1 inh inactive and USP2a inh inconclusive.
`O=C1NC2(CCCC2)N=C1c1ccc(Cl)cc1` gave ATXN viability inactive, IL1B secr inh inactive, ATXN2 expr inh inactive, USP1 inh inactive and USP2a inh inactive.
Screening O=C(O)c1ccc(NC(=S)NCc2ccccc2)cc1 returned ATXN viability inactive, IL1B secr inh inactive, ATXN2 expr inh inactive, USP1 inh inactive and USP2a inh inactive.
